LGR2 inh: inhibitors of bursicon-induced LGR2 CRE-luciferase signal, primary screen, cell-based, HEK293, CRE-luciferase reporter, bursicon stimulation; bursicon-stimulated, 4 h; inhibition, % at 9.99 µM; hit rate 0.35% among 380,000; AID 720647, 2013;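 active means drop in luminescence signal, shown as inhibition above about 50% in the replicate tests, limit read from the data, passing the limit was not always enough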;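 further: agonist challenge used bursicon conditioned medium at about half maximal strength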
EWS-Fli inh: EWS/Fli-driven NR0B1 reporter inhibitors, primary screen, A673 cells, NR0B1 luciferase, luminescence, MLPCN library | viability-normalised | hit rate 0.67% among 350,000 | inhibition, % at 12.6 µM;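 active means mean inhibition of at least 50% after viability correction, with every replicate also passing that limit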;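 further: firefly luciferase signal divided by Alamar Blue viability fluorescence both relative to DMSO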
EBV LMP1 NFkB: EBV LMP1-driven NF-kappaB luciferase reporter inhibitors, primary screen, cell-based, luminescence, single point. LMP1-induced NF-kappaB luciferase reporter cells. inhibition, % at 12.5 µM. hit rate 0.69% among 350,000. AID 504558, 2011; in the data active means inhibition above about 41%;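 further: 0% = neutral control wells and 100% = reference inhibitor control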
TRPM1 prom inh: inhibitors of MITF-dependent TRPM1 promoter reporter, primary screen, cell-based, SK-MEL-5, single point, luciferase; hit rate 0.83% among 330,000; SK-MEL-5 TRPM1 promoter luciferase, 24 h; inhibition, % at 12.5 µM; AID 488899, 2010;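 active means mean inhibition across replicates of 60% or more, whatever share of single replicates reaches that level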
PAX8 inh HTS: inhibitors of PAX8-driven TPO luciferase reporter, primary screen, RMG-I cells, single concentration. SteadyGlo, 24 h. hit rate 1.2% among 360,000. inhibition, % at 12.6 µM;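 active means mean replicate inhibition at least 60% with every replicate also reaching 60%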;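 further: luciferase light reporting Pax8 driven TPO promoter activity; plate controls were median of neutral control wells for no effect and mitoxantrone controls for full effect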
Shn3 3UTR inh: reduction of Shn3 3'UTR firefly luciferase signal, primary screen, Schnurri-3 inhibitor project, cell-based, Clone20 osteoblasts, set 2. Clone20 osteoblast Shn3 3'UTR firefly luciferase, 24 h. inhibition, % at 12.5 µM. hit rate 0.52% among 360,000. AID 588674, 2011;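 active means mean inhibition of at least 75% with every replicate also reaching 75%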;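 further: 0% = median of neutral control wells and 100% = pilot-screen positive control compound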
* = called active by the depositor; ? = inconclusive; . = not tested or not shown; ! = not confirmed by another sample. In the library only some 2.2% were active in any assay of this set; here they are far more common.

SMILES	LGR2 inh	EWS-Fli inh	EBV LMP1 NFkB	TRPM1 prom inh	PAX8 inh HTS	Shn3 3UTR inh
O=C(c1ccc(Cl)cc1)C(CN1CCCC1)c1ccccc1 (stereo unspecified)	14	65*	46*	77*	48	-1
C[C@H]1CN([C@@H](C)CO)C(=O)c2c(c3ccccc3n2C)-c2ccccc2CO[C@@H]1CN(C)S(=O)(=O)c1ccc(F)cc1	-2	1	.	.	.	.
C[C@@H]1CCCCO[C@@H](CN(C)C(=O)Nc2cccc3ccccc23)[C@H](C)CN([C@H](C)CO)C(=O)c2cc(NS(=O)(=O)c3ccc(Cl)cc3)ccc2O1	3	8	.	.	94*	.
CC1=NOC(=O)/C1=C\c1ccc(-c2ccc(Br)cc2)o1	.	33	6	79*	33	41
C[C@@H]1CCCCO[C@@H](CN(C)C(=O)Nc2cccc3ccccc23)[C@H](C)CN([C@H](C)CO)C(=O)c2cc(NC(=O)CCC(F)(F)F)ccc2O1	22	27	.	.	67*	.
COC(=O)C[C@H]1CC[C@H]2[C@@H](COc3ccc(NC(=O)c4ccc(F)cc4)cc3C(=O)N2C)O1	5	.	.	.	-5	.
CCOCCCNC1=C(Cl)C(=O)c2ccccc2C1=O	-37	-45	-6	30	25	-12
CC(C)CC#Cc1ccc([C@H]2[C@H](CO)N3C(=O)CN(C(=O)Nc4ccc(F)cc4)C[C@@H]23)cc1	-5	4	.	.	.	.
CC1=CC(C)(C)N2C(=O)C3(NCCc4c3[nH]c3ccccc43)c3cc(C)cc1c32 (stereo unspecified)	10	10	-2	-9	88*	32
OCCNc1c2ccccc2nc2ccccc12	36	43	-21	88*	4	-3
CC(C)c1nc(SCC(=O)Nc2ccc3c(c2)OCCO3)c2c(=O)n(C)c(=O)n(C)c2n1	26	0	2	-1	1	4
CN(C)S(=O)(=O)c1ccc(Nc2nc(C3CC3)nc3c2nnn3Cc2ccccc2Cl)cc1	18	.	8	37	67*	69
COC(=O)c1nn(-c2ccc(OC)cc2)c(=O)cc1O	0	2	-3	-7	-13	-2
COc1ccccc1N1CCN(c2ccc3ccccc3n2)CC1	-13	18	-29	-113	-109	-66
Cc1cc(C)c(S(=O)(=O)Nc2nnc(CC(C)C)s2)c(C)c1	.	-3	82*	-6	-19	19
C[C@@H]1CCCCO[C@H](CN(C)S(=O)(=O)c2ccc(Cl)cc2)[C@H](C)CN([C@@H](C)CO)C(=O)c2cc(NS(=O)(=O)c3ccc(Cl)cc3)ccc2O1	7	4	.	.	74*	.
Cc1cc(=O)[nH]c(N=N/C(=N/Nc2ccccc2C)c2ccccc2)n1	.	.	50*	41	.	20
C/C=C/c1ccc([C@@H]2[C@@H](CO)N(C(=O)NCCC)[C@H]2CNC(=O)C2CC2)cc1	-5	0	.	.	-5	.
O=C(Nc1ccccc1)c1cc(C2CCCN(C(=O)c3ccccc3)C2)on1 (stereo unspecified)	-24	-17	.	.	-38	-37
O=C(NC[C@@H]1CC[C@H]2[C@H](CN2Cc2cc(-c3ccccc3)on2)O1)c1ccc2c(c1)OCO2	.	-3	.	.	39	.
COc1cc2c(cc1NC(=O)COc1ccccc1OC)oc1ccccc12	15	.	1	-11	.	11
C[C@H](CO)N1C[C@H](C)[C@@H](CN(C)C(=O)Nc2ccc(-c3cccs3)cc2)OCc2cnnn2CCCC1=O	7	-8	.	.	58	.
Cc1cc(C)c2cc(C#N)c(N3CCCN(C(=S)NCCCN(C)C)CC3)nc2c1	19	16	-21	88*	6	12
C[C@@H]1CCCCO[C@H](CN(C)Cc2ccc(C(F)(F)F)cc2)[C@H](C)CN([C@@H](C)CO)C(=O)c2cc(NC(=O)Nc3ccc4c(c3)OCO4)ccc2O1	35	3	.	.	84*	.
CO[C@H]1CN(C)C(=O)c2ccc(NC(=O)C3CC3)cc2OC[C@@H](C)N(C(=O)c2ccccc2)C[C@@H]1C	-9	3	.	.	6	.
SMILES	LGR2 inh	EWS-Fli inh	EBV LMP1 NFkB	TRPM1 prom inh	PAX8 inh HTS	Shn3 3UTR inh
Nc1ccc2c(c1)CC(=O)c1ccccc1S2	.	-28	6	-10	93*	6
COc1cccc(/C=C/C(=O)Nc2ccc3c(c2)OCCO3)c1OC	61*	7	0	-6	-27	-9
S=c1[nH]nc(-c2ccccn2)n1/N=C/c1cccc2ccccc12	9	3	-7	9	122*	9
C[C@@H]1CN([C@H](C)CO)C(=O)c2cc(NS(=O)(=O)c3ccc(Cl)cc3)ccc2O[C@@H](C)CCCCO[C@H]1CN(C)Cc1ccc(Cl)c(Cl)c1	9	17	.	.	113*	.
COc1ccccc1-c1cnc2c(c1)C(=O)N([C@@H](C)CO)C[C@H](C)[C@@H](CN(C)C)O2	14	-7	.	.	.	.
O=C(C1CCN(S(=O)(=O)N2CCCCC2)CC1)N1CCCCC1	-12	.	56*	-1	-11	-12
CCC1CCCCN1C(=O)c1cc(COc2ccc3ncccc3c2)on1 (stereo unspecified)	-1	20	-7	10	28	88*
Cn1cc(Br)c(C(=O)Nc2sc3c(c2C#N)CCC3)n1	-41	-58	.	.	-21	-11
CN(C)CCC(c1ccccc1)c1ccccn1 (stereo unspecified)	5	-11	56*!	-11	-35	-5
C[C@H]1CCCCO[C@H](CN(C)C(=O)Nc2cccc3ccccc23)[C@@H](C)CN([C@@H](C)CO)C(=O)c2cc(NC(=O)CCC(F)(F)F)ccc2O1	16	15	.	.	71*	.
O=C1C=C(N2CCOCC2)c2cccc3cccc1c23	18	-4	0	.	1	3
O=C(C[C@@H]1CC[C@H]2[C@@H](COC[C@H](O)CN2C(=O)c2ccccc2)O1)Nc1ccccc1	11	.	.	.	.	.
C[C@@H]1CN([C@H](C)CO)C(=O)Cc2cc(NC(=O)CCCCCC(=O)Nc3ccccc3N)ccc2O[C@H]1CN(C)C(=O)Nc1ccccc1	9	-7	.	.	-14	.
CN1C(=O)c2cc(NC(=O)C3CCCC3)ccc2OC[C@@H]2O[C@@H](CC(=O)NCC3CC3)CC[C@H]21	2	6	.	.	6	.
CCC(=O)N1c2ccc(S(=O)(=O)CCC(=O)N3CCn4c3nc3ccccc34)cc2CC1C (stereo unspecified)	.	.	13	21	106*	12
Cc1ccc(S(=O)(=O)Nc2ccc3c(c2)C(=O)N([C@H](C)CO)C[C@@H](C)[C@@H](CN(C)S(=O)(=O)c2ccc(C)cc2)OCCCC[C@H](C)O3)cc1	-1	6	.	.	-27	.
COc1ccccc1-c1cnc2c(c1)C(=O)N([C@@H](C)CO)C[C@H](C)[C@@H](CN(C)Cc1cccc(F)c1)O2	11	-3	.	.	.	.
C[C@@H]1CCCCO[C@@H](CN(C)Cc2ccc(Cl)c(Cl)c2)[C@H](C)CN([C@@H](C)CO)C(=O)c2cc(NC(=O)Nc3ccccc3)ccc2O1	-21	5	.	.	86*	.
O=C(c1cc(Cl)ccc1[N+](=O)[O-])n1cnc2ccccc21	-18	58*	2	6	7	-13
C[C@H]1CN([C@@H](C)CO)C(=O)c2cc(NC(=O)CCC(F)(F)F)ccc2O[C@H]1CN(C)C	14	2	.	.	-14	.
NC(=O)[C@@H]1CC2(CC(c3cccc(NC(=O)COc4ccc(Cl)cc4)c3)=NO2)CN1C(=O)COc1ccc(Cl)cc1 (stereo partly specified)	15	8	20	24	?	64
